RT RNaseH block – HIV-1 RT RNase H inhibitors, primary screen, biochemical, fluorescence | Gag-Pol polyprotein (Human immunodeficiency virus type 1 group M subtype B (isolate … | inhibition, % at 10 µM | RT-RNase H RNA/DNA duplex cleavage | 65,000 tested, 1.9% active | AID 565, 2006; in the data active = inhibition above about 50%
RmlCD inh mix – RmlC and RmlD coupled enzyme inhibitors, primary screen, biochemical, 384-well, compound mixtures, retest. RmlC/RmlD coupled enzyme inhibition, 384-well mixture HTS. 110,000 tested, 0.39% active. inhibition, % at 5.5 µM; in the data active = inhibition above about 30%, passing the limit was not always enough; inconclusive = no clear call, values can overlap the other calls
RmlCD artifact – counter-screen for RmlC/RmlD inhibitors: fluorescence artifact, dose response, artefact control, biochemical; shares compounds with RmlCD inh mix; RmlC/RmlD assay fluorescence artifact counter-screen; calls only; 360 tested, 96% active; AID 1696, 2009; call rule not given here;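 note: compound alone with no enzyme and no substrates present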
* = called active by the depositor; i = inactive; ? = inconclusive; . = no result given; + = active, no number. The full list was thinned out, with hits kept by preference.

SMILES | RT RNaseH block | RmlCD inh mix | RmlCD artifact
COCCN(C(=O)C1CC1)c1nnc(-c2cccc(C)c2)s1 | -5.7 | 0.7 | .
COC(CNC(=O)c1coc2nc3ccccc3nc12)OC | . | . | i
CN(C)CCCN1C(=O)C(O)=C(C(=O)c2cccs2)C1c1ccccn1 (stereo not drawn) | -7.7 | . | .
COc1ccccc1C(=O)Nc1ccc(C(=O)N2CCCC2)cc1 | . | -8.6 | .
CNC(=O)COC(=O)c1cc(-c2ccco2)nc2ccccc12 | . | . | +
O=C(NC1CCCC1)c1sc(=S)n2c1[nH]c(=O)c1ccccc12 | 29.6 | 4.7 | .
CCOC(=O)c1cnc2nc(COc3ccccc3)[nH]n2c1=O | 2.6 | 0.9 | .
O=C1c2ccccc2CC1Sc1nnc(-c2ccncc2)o1 (stereo not drawn) | 45.9 | 4.0 | .
O=C(NCc1ccco1)c1cc2ccc(O)cc2oc1=O | 6.8 | 86.3* | +
O=C(NCCO)c1ccc2[nH]c3c(c2c1)CCCC3 | 6.2 | -10.6 | .
CCc1cc(=O)oc2c(C)c(O)c(CN(C)C)cc12 | -5.4 | 81.9* | +
NS(=O)(=O)c1ccc(N2N=C(c3ccccc3)CC2c2ccc(F)cc2)cc1 (stereo not drawn) | . | 148.9* | +
N#Cc1c(N)n[nH]c1-c1cc2c([nH]1)CCCC2 | 1.9 | -15.9 | .
N#Cc1nc(-c2cccs2)oc1NCCCN1CCOCC1 | -8.3 | 66.7* | +
CC(=O)n1nc(-c2ccccc2)nc1NCc1ccc(F)cc1 | -9.5 | -3.5 | .
CC(C)Cn1c(-c2ccc(C#N)cc2)nc2c1c(=O)[nH]c(=O)n2CC(C)C | . | 31.9* | +
Cc1cc(C)cc(OCc2nnc(SCC(=O)OC(C)C)o2)c1 | . | -0.9 | .
C/C(CC1CC2=C(CC1(C)C)C(C)(C)CCC2)=N\NC(N)=S (stereo not drawn) | . | -7.9 | .
COc1ccc(CN/C(C)=C(/C#N)C(N)=O)cc1OC | -9.9 | 5.7 | .
COC(=O)C1=CNC=C(C(=O)OC)C1c1cccc(OC)c1 | -10.1 | 50.5* | +
CCCOc1ccc(OC(=O)c2ccc(Br)o2)cc1 | -13.4 | -43.2 | .
Cc1cc(C)c(S(=O)(=O)ON2C(=O)c3ccccc3C2=O)cc1C | . | 146.4* | +
CCC(=O)Oc1ccc(-c2cnc3ccccc3n2)cc1 | . | -14.7 | .
CSc1nc2ccc(NC(=O)C3CC(=O)N(Cc4ccccc4)C3)cc2s1 (stereo not drawn) | . | 8.2 | .
Cc1ccccc1-n1c(SC/C(O)=C(\C#N)c2nc3ccccc3[nH]2)nnc1-c1ccncc1 | 13.7 | 8.1 | .
SMILES | RT RNaseH block | RmlCD inh mix | RmlCD artifact
CCC(C)(C)NC(=O)C(c1ccncc1)N(Cc1ccc(C)cc1)C(=O)c1csnn1 (stereo not drawn) | . | -7.4 | .
CC1CN(c2oc(-c3cccs3)nc2C#N)CC(C)O1 (stereo not drawn) | -6.4 | 74.6* | +
Cn1c(CCNC(=O)c2ccccc2)nc2cc(NC(=O)C3CCCCC3)ccc21 | . | 9.8 | .
C/C(=N\NC(=O)COc1ccc([N+](=O)[O-])cc1)C(C)(C)C | . | 15.7 | .
COc1cccc(-n2nc(C(=O)N3CC(C)CC(C)C3)c3ccccc3c2=O)c1 (stereo not drawn) | . | -18.7 | .
O=C(NNC(=O)c1cc(-c2ccco2)nc2ccccc12)c1ccccc1 | . | . | +
COc1ccc(-c2nnc(-c3cc4ccccc4oc3=O)o2)cc1 | . | -2.4 | .
Cc1cccc(N2CCN(c3nnnn3-c3ccccc3)CC2C)c1 (stereo not drawn) | -7.2 | 3.9 | .
Cc1ccc(S(=O)(=O)Nc2cc(C)c(O)c(S(=O)(=O)c3ccc(C)cc3)c2)cc1 | . | 9.4 | .
COc1ccc(C(=O)Nc2ccccc2C(=O)N(Cc2ccco2)C(C(N)=O)C(C)C)cc1 (stereo not drawn) | . | 4.6 | .
Cc1ccc(Cn2ccc(NC(=O)c3c(-c4ccccc4Cl)noc3C)n2)cc1 | -17.8 | 1.6 | .
Cc1ccc(S(=O)(=O)NC(=O)CSc2nc3ccccc3s2)cc1 | . | -8.9 | .
Cc1ccc2nc3c(cc(C(=O)NCC4CCCO4)c(=N)n3CCCOC(C)C)c(=O)n2c1 (stereo not drawn) | 0.7 | 126.0* | +
N#Cc1nc(-c2cccs2)oc1NCC1CCCO1 (stereo not drawn) | -6.6 | 107.4* | +
O=C(c1ccc(F)cc1)n1c(NCc2ccccc2)n[nH]c1=S | . | . | i
CC1=C(C(=O)Nc2ccc(Cl)cc2)C(c2ccncc2)C(C#N)=C(SCC(N)=O)N1 (stereo not drawn) | . | -10.0 | .
Cc1ccc(OCC(O)CNS(=O)(=O)c2ccccc2C(=O)N2CCCCC2)cc1 (stereo not drawn) | -1.8 | 12.5 | .
CC(C)Cn1c(SCC(=O)NCc2ccc(Cl)cc2)nnc1-c1cccc(S(=O)(=O)N2CCOCC2)c1 | . | -3.1 | .
COc1ccc(C(=O)c2ccc(OC)c(OC)c2)cc1OC | -36.7 | -12.2 | .
O=C(Nc1cccnc1)c1coc(=O)c2ccccc12 | -4.7 | 60.8* | +
CCOC(=O)N1CCN(C2CC(=O)N(c3ccc(Oc4ccccc4)cc3)C2=O)CC1 (stereo not drawn) | . | 5.4 | .
C/C=C1\COC(C(=O)NCc2ccccc2)(C(F)(F)F)C=C1C=C(C)C (stereo not drawn) | . | 7.8 | .
COC(=O)c1ccc(OCC(=O)c2ccccc2OC)cc1 | . | 12.5 | .
Nc1nc(N)c2nc(-c3ccccc3)c(N)nc2n1 | 1.4 | 119.1* | +
O=C1c2ccccc2C(=O)C1c1ccnc2ccccc12 | . | -9.0 | .
SMILES | RT RNaseH block | RmlCD inh mix | RmlCD artifact
CC(C)Cc1cc(C(=O)Nc2sc3c(c2C#N)CCC3)no1 | . | 7.5 | .
CCOC(=O)c1cc2c(nc1N)CC(C)(CC)OC2 (stereo not drawn) | . | 1.6 | .
Cc1cc(C)c(C)c(S(=O)(=O)ON2C(=O)c3ccccc3C2=O)c1C | . | 114.1* | +
Cc1cc(C)c(N2CCN(S(=O)(=O)N3CCCCCC3)CC2)c(C)c1 | 8.4 | -11.8 | .
COc1ccccc1N1CCN(S(=O)(=O)CC23CCC(CC2=O)C3(C)C)CC1 (stereo not drawn) | -4.6 | -1.9 | .
CCOC(=O)c1sc(=S)n(-c2ccccc2)c1N | . | -4.6 | .
Cc1ccc(Cc2nnc3n(-c4ccccc4)nc(C(=O)c4ccccc4)n3c2=O)cc1 | . | -4.6 | .
Cc1nnc2sc(-c3ccncc3)nn12 | -6.9 | 30.5 | .
O=C(NCCN1CCOCC1)c1ccc(=O)oc1 | -1.8 | 43.1* | +
Cn1c(/C=N/n2cnnc2)nc2ccccc21 | -15.3 | 44.5* | +
Cc1nc2c(c(=O)n1Cc1ccccc1Cl)c1nc3ccccc3nc1n2Cc1ccco1 | 38.1 | . | .
COc1ccc(OC)c(C(c2nnnn2CCC(C)C)N2CCN(C(=O)c3ccco3)CC2)c1 (stereo not drawn) | 1.6 | -0.7 | .
O=C(NC1CCCCC1)C1CCCN1S(=O)(=O)c1cccc2nsnc12 (stereo not drawn) | -1.1 | 5.0 | .
COc1ccc(-c2cc(C(F)(F)F)n3ncc(C(=O)NCC4CCCO4)c3n2)cc1 (stereo not drawn) | 4.2 | 36.2* | +
O=C(Nc1cccnc1)c1ccccc1O | . | -7.8 | .
COc1cc(-c2nc3ccccn3c2/N=C/c2ccccc2)ccc1O | . | 67.4* | +
O=C(c1ccccc1)c1ccccc1C(=O)N1CCOCC1 | -2.1 | 13.7 | .
CC(/C=C(\NC(=O)c1ccccc1)C(=O)N=Nc1c(O)[nH]c2ccc(C)cc12)=C\c1ccccc1 | . | 1.0 | .
COc1ccc(CNC(=O)c2sc(=S)n(-c3ccc(OC)cc3)c2N)cc1 | . | 8.7 | .
Cc1noc(NS(=O)(=O)c2ccc(NC(=O)CSc3nc4c(cc3C#N)CCCC4)cc2)c1C | 11.0 | -16.1 | .
CC(C)(C)C1CCc2c(sc(NC(=O)c3ccco3)c2C(N)=O)C1 (stereo not drawn) | . | 64.2* | +
CCOc1ccc2[nH]cc(C(=O)N3CCN(CC)CC3)c(=O)c2c1 | 8.2 | 1.4 | .

Compound activity as filed in PubChem BioAssay.
